# Records with an inconclusive call do not appear. A number with no mark means an inactive call. Active and inactive are the calls of the source. Calls come from the whole dose curve.
# Target: Atrial natriuretic peptide receptor 1 (Homo sapiens) (UniProt P16066)
# Test: Natriuretic polypeptide receptor (hNpr1) antagonism - Pilot screen (AID 1347049)
# Details: hNpr1 cells, antagonist mode cGMP read-out; series mostly up to 57.5 µM; activity change, negative = inhibition: at the top concentration
# Procedure: In order to identify small molecular compounds that inhibit the hNpr1 receptor we developed a high-throughput assay to measure inhibition of the guanylate cyclase activity of the receptor. cGMP production was measured using a circular permutated Firefly luciferase (FLuc) enzyme functionally linked to the cGMP binding domain of human phosphodiesterase 5 (GloSensor technology pGS-40F, (Fan, F. et al. 2008). The cGMP-sensor was expressed in human embryonic kidney 293 (HEK-293) cells and FLuc activity was measured after stimulation with hNrp agonist peptide. hNrp agonists activates the receptor's associated guanylyl cyclase (GC) domain producing cGMP which then binds to the GloSensor resulting in FLuc activation, the enzymatic activity of which can be measured as bioluminescence with addition of luciferin substrate.
# F. Fan, B. F. Binkowski, B. L. Butler, P. F. Stecha, M. K. Lewis, K. V. Wood, Novel genetically encoded biosensors using firefly luciferase. ACS Chem Biol 3, 346-351 (2008).
# This assay was initially piloted by testing with a small diversity library of compounds with known pharmacological activity.
# PROTOCOL TABLES (as described by Inglese J, Shamu CE and Guy RK. 2007)
# SEQUENCE No. (e.g., 1, 2, 3, etc.); […] (e.g., Cells, Incubation, Reagent, etc.); VALUE and DESCRIPTION.
# 1. Cells. Seed 1500 HEK293 cGMP-sensor cells expressing hNpr1 per well in 4uL into Greiner 1536-well white/solid bottom high base, tissue culture-treated plates.
# 2. Incubation. Incubate plated cells at 37C in 5% CO2, 95% RH overnight.
# 3. Reagent. Add 1uL per well GloSensor reagent from Promega (2% final concentration) or CO2 independent media vehicle control to respective columns of Greiner 1536-well plates.
# 4. Incubation. Incubate plated cells at room temperature for 2 h, protect from light.
# 5. Compounds. Library compounds and A-71915 control added at 23 nL per well, transferred by Pin Tool.
# 6. Incubation. Incubate plated cells for 30 min. at room temperature, protect from light.
# 7. Detector. GloSensor baseline pre-read luminescence measured using CCD-based camera (Viewlux).
# 8. Compound. Add 1uL of hNppA peptide to 0.1 nM final concentration to stimulate hNpr1 or CO2 independent media as vehicle control.
# 9. Incubation. Incubate treated cells at room temperature for 20 min., protect from light.
# 10. Detector. GloSensor post-hNppA luminescence measured using CCD-based camera (Viewlux).
# NOTES (numbers refer to Sequence numbers above)
# 1. HEK293 cells expressing hNpr1 and GIP/pGS-40F grown to 85-95% confluence (48-72 h) in T175 culture flasks (CO2 independent media supplemented with 10% FBS, 1% Pen/Strep antibiotics and 1 ug/mL puromycin). Trypsinize and harvest cells from T175 culture flasks and filter through 40 um cell strainer. Cells counted with Invitrogen Countess (30,000,000 - 50,000,000 cells/flask). Cells diluted to a final concentration of 375 cells/uL in CO2 independent media and a Millipore multidrop used to dispense 1500 cells per well (4uL/well) into 9 x 1536-well Greiner White/Solid bottom, high base tissue-culture treated (TC) plates and one Aurora 1536-well Black/Clear bottom, low base, TC plate (for visual inspection of cell health throughout the duration of the assay).
# 2. Cells incubated overnight at ambient temperature, 24 h. at 37C in 95% RH incubator protected from light, covered with metal lid with gas-exchange holes.
# 3. Prepare GloSensor Reagent (Promega): Reconstitute GloSensor luciferase substrate by adding 8.2mL Hepes buffer to 250mg substrate, mix well, protect from light and stored at -80C. Prepare a fresh 12% GloSensor solution in CO2 independent supplemented plating media (see above). Mix well and store at ambient temperature, protected from light. 1uL 12% GloSensor Luciferase Reagent added (2% final concentration) to respective columns of 9 x 1536-well Greiner plate with BioRaptr, 1uL CO2 independent plating media added to respective columns as vehicle control with BioRaptr.
# 4. […]
# % is set by controls: 0 for no effect and ±100 for the full control effect; potency is the fitted concentration of half-maximal effect.
# Sequence of Atrial natriuretic peptide receptor 1 (Homo sapiens) (P16066 whole entry, looked up): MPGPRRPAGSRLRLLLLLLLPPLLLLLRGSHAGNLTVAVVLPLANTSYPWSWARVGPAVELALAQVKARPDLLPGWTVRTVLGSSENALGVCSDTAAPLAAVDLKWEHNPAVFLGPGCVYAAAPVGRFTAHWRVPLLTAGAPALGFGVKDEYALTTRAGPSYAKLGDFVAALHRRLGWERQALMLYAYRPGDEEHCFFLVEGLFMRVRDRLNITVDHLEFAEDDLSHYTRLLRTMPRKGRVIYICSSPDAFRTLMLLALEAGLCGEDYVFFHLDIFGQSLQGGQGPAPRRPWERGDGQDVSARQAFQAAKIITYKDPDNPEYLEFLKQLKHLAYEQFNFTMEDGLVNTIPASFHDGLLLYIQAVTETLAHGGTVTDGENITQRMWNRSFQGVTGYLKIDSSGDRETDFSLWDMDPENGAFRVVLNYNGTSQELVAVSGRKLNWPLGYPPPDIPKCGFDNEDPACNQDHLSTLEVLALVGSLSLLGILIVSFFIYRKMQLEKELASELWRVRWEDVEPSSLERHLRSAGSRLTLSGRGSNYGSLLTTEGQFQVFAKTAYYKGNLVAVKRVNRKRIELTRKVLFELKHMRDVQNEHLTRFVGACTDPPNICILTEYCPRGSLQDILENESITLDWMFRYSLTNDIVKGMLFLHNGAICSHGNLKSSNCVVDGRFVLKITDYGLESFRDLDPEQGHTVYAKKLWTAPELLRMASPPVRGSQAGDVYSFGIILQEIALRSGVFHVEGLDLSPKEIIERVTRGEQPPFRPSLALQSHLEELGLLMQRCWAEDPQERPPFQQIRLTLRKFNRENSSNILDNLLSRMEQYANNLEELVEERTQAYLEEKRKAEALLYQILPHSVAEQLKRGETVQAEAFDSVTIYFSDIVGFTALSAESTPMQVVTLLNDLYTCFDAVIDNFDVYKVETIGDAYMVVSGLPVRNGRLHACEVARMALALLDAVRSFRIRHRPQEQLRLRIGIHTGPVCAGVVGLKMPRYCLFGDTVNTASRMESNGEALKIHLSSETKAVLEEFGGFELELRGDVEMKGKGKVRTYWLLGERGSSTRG
SMILES,"activity change, negative = inhibition [%]",Potency
N[C@@H](Cn1ccc(=O)c(O)c1)C(=O)O,12.2,–
O=[N+]([O-])c1ccc(-c2nc(-c3ccc(F)cc3)c(-c3ccncc3)[nH]2)cc1,-7,–
CC(C)N(CCC(=O)c1ccc2ccccc2c1)Cc1ccccc1,–,13.5 µM (active)
CCN(CC)CCNC(=O)c1ccc(NS(C)(=O)=O)cc1,11.4,–
NC(N)=NCCCCN=C(N)N,3.97,–
Clc1ccc2c(c1)N=C(N1CCNCC1)c1ccccc1N2,-9.08,–
O=C1NC(c2cccc([N+](=O)[O-])c2)=CCN1c1ccccc1O,24.2,–
C[N+](C)(C)CCO,11,–
Brc1ccc([C@H]2CN3CCSC3=N2)cc1,-7.96,–
COc1ccccc1N1CCN(CCN2C(=O)CC3(CCCC3)CC2=O)CC1,5.24,–
COc1cccc2c1[C@@H]1CN(CCCCn3c(=O)[nH]c4c(sc5ncc(-c6ccccc6)nc54)c3=O)C[C@@H]1CO2,-3.31,–
Cc1nn(-c2ccccc2)c(C)c1/C=N/N1CCN(Cc2ccccc2)CC1,0.887,–
Nc1ncnc2n[nH]c(Nc3ccc(F)cc3)c12,-5.04,–
COC(=O)C1=CO[C@@H](O)[C@@H]2C(CO)=CC[C@H]12,-2.91,–
CN(C)c1cc2c(Nc3ccc4c(cnn4Cc4ccccc4)c3)ncnc2cn1,-17.7,–
Cn1cnc2c(NCc3ccccc3)nc(NCCO)nc21,2.48,–

# Source: PubChem BioAssay (NCATS)
